Measurements reported in PubChem BioAssay (Tox21).
Results filed as inconclusive are left out. Where a call stands in place of a potency, no number is given. Activity calls are given as the source filed them. The call rests on the fitted dose curve; in most records, active means well fitted activation curve with a large enough effect in the repeat runs; inconclusive means weak or mixed curves, or effect the other way; inactive means no such curve, though single readings can be large or run the other way.

Assay: qHTS assay to identify small molecule agonists of the retinoic acid receptor (RAR) signaling pathway (AID 1159553)
Settings: C3RL4 RARE luciferase reporter, agonist, 6 h; activation: at 73.3 µM (top of the series)
Description: National Center for Advancing Translational Sciences [NCATS] NIH Chemical Genomics Center [NCGC] U.S. Environmental Protection Agency [EPA] National Institutes of Environmental Health Sciences [NIEHS] National Toxicology Program [NTP] Assay overview: All-trans Retinoic acid (atRA) is the potent natural metabolite of retinol and plays an important role in normal embryonic development and maintenance of cellular phenotype in adult animals. atRA is the activating ligand for the retinoic acid receptors (RARs) which form heterodimers with retinoid X receptors (RXRs) on the retinoic acid response element (RARE). Through activation of the RAR/RXRs nuclear receptors, atRA regulates the transcription of a large number of protein-coding genes and regulatory RNAs. Intracellular levels of atRA are controlled by the retinol signaling pathway (RSP) that regulates the biosynthesis and catabolism of atRA to maintain physiological levels. Chemicals that interfere with the RSP can cause abnormal intracellular levels of atRA and therefore are potential developmental toxicants. To assess compounds for the potential adverse effect on embryonic development through interfering with retinol signaling, a cell-based RARE luciferase reporter gene assay was used. C3RL4 cell line (OARSA/CFSAN/FDA, Laurel, MD) was used to screen Tox21 10K compound library for identifying activators of the RSP.
Assay Protocol Summary: C3RL4 cells were seeded at 1,000/well in 5 uL of assay medium into white solid 1,536-well tissue culture plates (Greiner Bio-One North America Inc. Monroe, NC) using a Multidrop Combi (Thermo Scientific, Waltham, MA) dispenser. After incubation at 37 C and 5% CO2 for an overnight, 23 nL of compounds dissolved in DMSO, positive control or DMSO only were transferred by a Pintool station (Kalypsys, San Diego, CA). After 6 hr incubation at 37 C and 5% CO2, 5 uL of Amplite Luciferase reagent (AAT Bioquest Inc. Sunnyvale, CA) was added to each assay plate using a Flying Reagent Dispenser (FRD) (Aurora Discovery, San Diego, CA). Luminescence was quantified on a ViewLux plate reader (PerkinElmer, Waltham, MA) after 30 min incubation at room temperature.
Potency means the concentration at half of the fitted maximal effect.

| Structure (SMILES) | Potency |
| --- | --- |
| CC(CC(=O)O)CC(C)(C)C (stereo not given) | inactive |
| COc1cccc2sc(N)nc12 | inactive |
| O=C1OC(=O)c2ccccc21 | inactive |
| CN(C1CCCCC1)S(=O)(=O)c1ccccc1N | inactive |
| CCCCCCCCCCCCOC(C)=O | inactive |
| Cc1oc(=O)oc1CN1CCN(c2cc3c(cc2F)c(=O)c(C(=O)O)c2n3C(C)S2)CC1 (stereo not given) | inactive |
| CCCCCCCCCCCCCCCCCCN(C)C | inactive |
| CO[Si](CCCCl)(OC)OC | inactive |
| O=C(O)/C=C/c1ccccc1 | inactive |
| O=C(COCCOCCOCC(=O)Nc1c(I)cc(I)c(C(=O)O)c1I)Nc1c(I)cc(I)c(C(=O)O)c1I | inactive |
| O=c1[nH]c(=O)c2ccccc2o1 | inactive |
| CCNC(=O)/C=C/c1cccc(Br)c1 | 15 µM (active) |
| O=S(=O)(O)c1cc(O)ccc1O | inactive |
| Cc1cccc(C(=O)O)c1[N+](=O)[O-] | inactive |
| C=C(C)C(=O)OC | inactive |
| C=C[C@@H](C)CCC=C(C)C | inactive |
| CCCCCCCCC(=O)OCC | inactive |
| FC(F)(F)/C(=N\OCC1OCCO1)c1ccc(Cl)cc1 | inactive |
| CN[C@@H]1[C@@H](O)[C@@H](O[C@@H]2[C@H](O)[C@H](O[C@H]3OC(CN)=CC[C@H]3N)[C@@H](N)C[C@H]2N)OCC1(C)O (stereo not given in full) | inactive |
| Cc1ccc2c(c1)c1c3n2CCNC3CCC1 (stereo not given) | inactive |

| Structure (SMILES) | Potency |
| --- | --- |
| O=P(O)(O)OCC(O)CO (stereo not given) | inactive |
| CC(C)CCC(=O)CCC(C)C | inactive |
| CCC(C)(CCC(C)C)C(=O)[O-].CCC(C)(CCC(C)C)C(=O)[O-].[Zn+2] (stereo not given) | inactive |
| CCCCCC1CCCC(=O)O1 (stereo not given) | inactive |
| CCC1COC(=O)O1 (stereo not given) | inactive |
| Nc1ccnc(=O)[nH]1 | inactive |
| O=C1NC2NC(=O)NC2N1 (stereo not given) | inactive |
| C1=CCC(c2ccccc2)CC1 (stereo not given) | inactive |
| COc1cc([N+](=O)[O-])ccc1N | inactive |
| C1CCN2C[C@@H]3C[C@@H](CN4CCCC[C@@H]34)[C@H]2C1 | inactive |
| CC(C)COC(=O)COc1ccc(Cl)cc1Cl | inactive |
| CCCCCCCCCCC | inactive |
| Cc1ccc(C(=O)C(=O)O)cc1C | inactive |
| CC(C)(C)NCCO | inactive |
| CC1=NN(c2ccc(S(=O)(=O)O)cc2)C(=O)C1N=Nc1ccccc1 (stereo not given) | inactive |
| C[CH2][Ge]([Cl])([CH2]C)[CH2]C | inactive |
| CCCCCN(CCCOC)C(=O)C(CCC(=O)O)NC(=O)c1ccc(Cl)c(Cl)c1 (stereo not given) | inactive |
| OC[C@@H](O)[C@H](O)[C@@H](O)[C@@H](O)CO | inactive |
| Nc1cc(S(=O)(=O)O)ccc1S(=O)(=O)O | inactive |
| C[C@H](CCC(=O)O)[C@H]1CC[C@H]2[C@@H]3[C@H](O)C[C@@H]4C[C@H](O)CC[C@]4(C)[C@H]3C[C@H](O)[C@]12C | inactive |
